Reference: PubChem BioAssay (NCATS)
Inconclusive results are not listed. Calls of active or inactive are those of the source. Calls come from the whole dose curve; as a rule, active = well fitted curve in the direction sought with a large enough effect; inconclusive = small, poorly fitted or top-dose-only effect, or another doubt; inactive = no such curve, though single readings can be large; an effect the other way counts as inactive or inconclusive. Where a SMILES comes first, the peptide text is derived from it. [ ]: non-standard residue; d: D form. pGlu = O=C1CC[C@@H](C(=O)O)N1

Assays:
[1] = NS1 protein of Zika virus - qHTS assay to identify small molecule inhibitors in human HEK 293 cells (AID 1347053); note: series mostly up to about 46 µM; nearly all actives have a fitted effect of over 55% in size
Procedure, shortened: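 Readout was TR-FRET using paired anti-NS1 antibodies after 24 h infection of HEK 293 cells with ZIKV MR766 (MOI = 0.5). Compound preceded virus by 1 h; reduced signal reflects lower NS1 expression.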

[2] = qHTS of pediatric cancer cell lines to identify multiple opportunities for drug repurposing: Primary screen for TC32 cells (AID 1347089); note: nearly all actives have a fitted effect of over 60% in size
Procedure, shortened: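 In the primary qHTS, MIPE compounds were tested at 11 concentrations (0.78 nM to 46 µM) and NPC compounds at 8 (0.59 nM to 46 µM) on TC32 cells for 48 h. CellTiter-Glo luminescence gave viability.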

[3] = qHTS of pediatric cancer cell lines to identify multiple opportunities for drug repurposing: Primary screen for DAOY cells (AID 1347090); note: series mostly up to about 46 µM; nearly all actives have a fitted effect of over 55% in size
Procedure, shortened: (§1)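 Cell viability, CellTiter-Glo luminescence; 500-1,000 cells/well, 8- or 11-point titration, 48 h compound exposure at 37 degrees C, 5% CO2. Controls: DMSO neutral, bortezomib 2.3 µM final as positive.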

[4] = qHTS of pediatric cancer cell lines to identify multiple opportunities for drug repurposing: Primary screen for SJ-GBM2 cells (AID 1347091)
Procedure, shortened: as §1

[5] = qHTS of pediatric cancer cell lines to identify multiple opportunities for drug repurposing: Primary screen for A673 cells (AID 1347092); note: nearly all actives have a fitted effect of over 45% in size
Procedure, shortened: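 48 h compound exposure, A673, 500-1,000 cells/well, 37 degrees C/5% CO2. MIPE: 11-point, 0.78 nM-46 µM; NPC: 8-point, 0.59 nM-46 µM (final). Readout CellTiter-Glo luminescence after 15 min RT.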

Measured: Potency

CN1N=C(C(N)=O)CCC1=O
inactive: all assays above

O=C1Nc2cc(Cl)ccc2Oc2ccccc21
inactive: all assays above

CC(=O)c1cc2ccccc2s1
inactive: all assays above

CNC(=O)c1c(I)c(NC(C)=O)c(I)c(C(=O)O)c1I
inactive: all assays above

CC(Oc1c(Cl)cccc1Cl)C1=NCCN1 (stereo not given)
inactive: all assays above

CN(C)[C@@H]1C(=O)C(C(N)=O)=C(O)[C@@]2(O)C(=O)C3=C(O)c4c(O)cccc4C[C@H]3C[C@@H]12
inactive: all assays above

O=C(CS(=O)Cc1ccco1)NC/C=C\COc1cc(CN2CCCCC2)ccn1 (stereo not given)
inactive: all assays above

Cc1sccc1Br
inactive: all assays above

O=C(O)c1ccc(OCCN2CCCCC2)cc1
inactive: all assays above

CN(C)CCCOC1(Cc2ccccc2)CCCCCC1
inactive: all assays above

C[C@H]1C[C@H](O)c2ccsc2S1(=O)=O
inactive: all assays above

CC(C)C[C@@H]1[C@H](c2ccccc2)OC(=O)N1CCCN1CCCCCC1
inactive: all assays above

NC(=O)NC1N=C([O][Al])NC1=O (stereo not given)
inactive: all assays above

CN=C(N)NC(=O)Nc1c(C)cccc1C
inactive: all assays above

CCOC(=O)c1ccc(NC(=O)CN2CCCCC2)cc1
inactive: all assays above

O=C(OCC(COC(=O)c1cccnc1)(COC(=O)c1cccnc1)COC(=O)c1cccnc1)c1cccnc1
inactive: all assays above

Nc1ncnc2nc[nH]c12
inactive: all assays above

O=C(O)C1CCC1
inactive: all assays above

Cn1c(=O)c2c(ncn2CC(=O)O)n(C)c1=O
inactive: all assays above

CC(=O)N[C@@H](CO)C(=O)N[C@@H](CC(=O)O)C(=O)N[C@@H](CCCCN)C(=O)N1CCC[C@H]1C(=O)O (Ac-SDKP-OH)
inactive: all assays above

CCN(CC)CC(=O)Nc1c(C)cccc1C(=O)OC
inactive: all assays above

c1ccc2c(c1)CCc1ccccc1N2
inactive: all assays above

O=C1[C@@H]2[C@H]3CC[C@H](C3)[C@@H]2C(=O)N1CCCCN1CCN(c2ncccn2)CC1
inactive: all assays above

COC(=O)c1cc(S(N)(=O)=O)ccc1OC
inactive: all assays above

NC(=O)COCCN1CCN(C(c2ccccc2)c2ccc(Cl)cc2)CC1 (stereo not given)
inactive: all assays above

OCCOCCN1CCN(C(c2ccccc2)c2ccc(Cl)cc2)CC1 (stereo not given)
inactive: all assays above

Cc1onc(-c2ccccc2)c1C(=O)Cl
inactive: all assays above

O=C(O)c1cn(C2CC2)c2cc(Cl)c(F)cc2c1=O
inactive: all assays above

CCOc1c(N2CCOCC2)cnn(C)c1=O
inactive: all assays above

CCC(CN)=C(c1ccccc1)c1ccccc1
inactive: all assays above

[O-][n+]1cccc(/C(Cl)=N/OC[C@@H](O)CN2CCCCC2)c1
inactive: all assays above

O=c1[nH]c2ccccc2c(=O)n1CCCl
inactive: all assays above

CCC(C(=O)NC(=O)NC(C)=O)c1ccccc1 (stereo not given)
inactive: all assays above

O=C(CCCCCCCCC#CI)Oc1ccccc1
inactive: all assays above

Cc1cnc(NS(=O)(=O)c2ccc(N)cc2)nc1
inactive: all assays above

Cc1onc(-c2c(Cl)cccc2Cl)c1C(=O)Cl
inactive: all assays above

CC(=O)CC/C=C(\C)CC/C=C(\C)CC/C=C(\C)CCC=C(C)C
inactive: all assays above

COc1ccc2nc(SCc3ncc(C)c(OC)c3C)[nH]c2c1
inactive: all assays above

COC(=O)c1ccc(NC(C)=O)cc1OC
inactive: all assays above

O=C(O)C(=O)Nc1cccc(-c2nn[nH]n2)c1
inactive: all assays above

Nc1ccc([N+](=O)[O-])c(C(F)(F)F)c1
inactive: all assays above

Nc1ccc(C(=O)OCC(O)CO)cc1 (stereo not given)
inactive: all assays above

Nc1ccc(C(=O)N2CC3CC(CN(Cc4ccccc4)C3)C2)cc1
inactive: all assays above

C[C@@H]1CCC[C@H](C)N1CCCC(O)(c1ccccc1)c1ccccn1 (stereo not given in full)
inactive: all assays above

O=C(CCOCCOCCOCCOCCC(=O)Nc1c(I)cc(I)c(C(=O)O)c1I)Nc1c(I)cc(I)c(C(=O)O)c1I
inactive: all assays above

COc1ccc2c(c1)CCCC2=O
inactive: all assays above

Nc1ncnc2c1ncn2Cc1c(F)cccc1Cl
inactive: all assays above

CCNC(=O)[C@@H]1CCCN1C(=O)[C@H](CCCN=C(N)N)NC(=O)[C@H](CC(C)C)NC(=O)CNC(=O)[C@H](Cc1ccc(O)cc1)NC(=O)[C@H](CO)NC(=O)[C@H](Cc1c[nH]c2ccccc12)NC(=O)[C@H](Cc1cnc[nH]1)NC(=O)[C@@H]1CCC(=O)N1 ([pGlu]HWSYGLRP-NHEt)
inactive: all assays above

N#CSCC(=O)O
inactive: all assays above

OC[C@]1(O)OC[C@@H](O)[C@H](O)[C@@H]1O
inactive: all assays above

CC(C)C(=O)Nc1cccc(C2CN3CCSC3=N2)c1 (stereo not given)
inactive: all assays above

Cc1cccc(N(C)C(=S)Oc2ccc3c(c2)CCC3)c1
inactive: all assays above

CCCCC(O)/C=C(C)/C=C/C=C/C(=O)N1CCCC1=O (stereo not given)
inactive: all assays above

C[C@H]1C[C@H]2[C@@H]3CCC4=CC(=O)C=C[C@]4(C)[C@H]3C(=O)C[C@]2(C)[C@@]1(O)C(=O)CO
inactive: all assays above

COc1cc(S(N)(=O)=O)cc(C(=O)O)c1OC
inactive: all assays above
